# Assay results: PubChem BioAssay (NCATS)
# A number with no mark means an inactive call. Records with an inconclusive call do not appear. A call without a number means that no potency is given here. Activity calls are given as the source filed them. The call rests on the fitted dose curve; in most records, active means well fitted curve in the direction sought with a large enough effect; inconclusive means small, poorly fitted or top-dose-only effect, or another doubt; inactive means no such curve, though single readings can be large; an effect the other way counts as inactive or inconclusive.
# Legend:
# [1] = qHTS to identify inhibitors of the type 1 interferon - major histocompatibility complex class I in skeletal muscle: primary screen against the NCATS LOPAC collection (AID 1347405);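 further: human myoblasts with HiBiT tag on endogenous HLA-B stimulated by IFN-beta; lytic HiBiT luminescence reporting HLA-B protein level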; further: potency means the concentration at half of the fitted maximal effect
# Outline: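 First, engineered myoblasts carrying HLA-B-HiBiT were seeded in medium lacking dexamethasone with 4 ng/ml IFN-beta. After 1 hr, compounds were pinned in (top 46 uM final, 7 points). After 24 hrs at 37 C, luminescence was measured following 10 min lysis.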
# [2] = qHTS for inhibitors of adenylyl cyclases using a fission yeast platform: a pilot screen against the NCATS LOPAC library (AID 1347410)
# Outline: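 Fission yeast qHTS: CHP2027 cells (AC9-GNAS-PDE4D2, fbp1-GFP), 5x10^6 cells/mL working density, EMM + His/Lys/Ura; LOPAC at up to 57 µM final; 18 h dark, 30C; GFP by laser cytometry. DPI positive control, DMSO vehicle.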
# [3] = Validation qHTS assay for inhibitors of Activation Induced Cytidine Deaminase (AID): UDG Counterscreen signal (AID 1347427)
# Outline: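 Fluorescence at 560 nm excitation, 665 nm emission reports UDG signal after 250 mM NaOH (2x) addition and 30 min. Enzymes (AID 1 uM, UDG 2 U/mL, at 4/3x) preincubated 10 min with compound, then 4 h with 4x 250 nM DJC20/DJC23 substrate at room temperature.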
# [4] = qHTS to identify inhibitors of the type 1 interferon - major histocompatibility complex class I in skeletal muscle: primary screen against the NCATS Pharmaceutical Collection (AID 1347407);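 further: luminescence of HiBiT knocked into endogenous HLA-B as interferon-induced MHC class I level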
# Outline: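 Luminescence from HiBiT-tagged endogenous HLA-B*08:01 served as the read-out of IFN-beta-induced MHC class I in CRISPR-engineered C25cl48 myoblasts. Cells received 4 ng/ml IFN-beta plus compound (high final 46 uM, […]) for 24 h.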
Structure (SMILES),Potency [1],outcome [2],Potency [3],Potency [4]
Oc1ccccc1O,inactive,inactive,inactive,
C=CC(C)=C[C@@]1(C)SC(=O)C(C)=C1O,inactive,inactive,inactive,
O=C(/C=C/c1ccc(O)c(O)c1)OCCc1ccccc1,inactive,inactive,inactive,
NCCCCCCCCCCN,inactive,inactive,inactive,
C[N+](C)(C)CCOP(=O)(O)OP(=O)([O-])OC[C@H]1O[C@@H](n2ccc(N)nc2=O)[C@H](O)[C@@H]1O,inactive,inactive,inactive,
CC1CN(S(=O)(=O)c2cccc3cnccc23)CCN1 (stereo not given),inactive,inactive,inactive,
CNC(=O)[C@H]1O[C@@H](n2cnc3c(NCc4ccc(N)cc4)ncnc32)[C@H](O)[C@@H]1O,inactive,inactive,inactive,
N#C/C(=C\c1ccc(-c2cc(Cl)ccc2Cl)o1)C(=O)Nc1cccc2ncccc12,14.1 µM (active),inactive,inactive,
CC(C)NC[C@@H](O)c1ccc(O)c(O)c1,inactive,inactive,inactive,
CC(C)(C)c1ccc(S(=O)(=O)/C=C/C#N)cc1,7.08 µM (active),inactive,inactive,
Fc1cccc(/C=N/N=C/c2cccc(F)c2)c1,inactive,inactive,inactive,
CC(C(=O)O)c1ccc2c(c1)[nH]c1ccc(Cl)cc12 (stereo not given),,,,inactive
COc1cccc(OC)c1OCCNCC1COc2ccccc2O1 (stereo not given),inactive,inactive,inactive,
CC(=O)N[C@H](C(=O)O)C(C)(C)SN=O,inactive,inactive,inactive,
CCCN(CC1CC1)c1nc(C)nc(Nc2c(Cl)cc(Cl)cc2Cl)c1Cl,inactive,inactive,inactive,
OC[C@H]1O[C@@H](n2cnc3c(NC4CCCCC4)ncnc32)[C@H](O)[C@@H]1O,inactive,inactive,inactive,
Clc1ccc(N2CCN(Cc3cc4ccccn4n3)CC2)cc1,inactive,inactive,inactive,
CSc1nc(N)c2ncn([C@@H]3O[C@H](COP(=O)(O)OP(=O)(O)OP(=O)(O)O)[C@@H](O)[C@H]3O)c2n1,inactive,inactive,inactive,
CNc1ncnc2c1ncn2[C@@H]1O[C@H](CO)[C@@H](O)[C@H]1O,inactive,inactive,inactive,

Structure (SMILES),Potency [1],outcome [2],Potency [3],Potency [4]
O=C(c1ccc(OCCCc2cnc[nH]2)cc1)C1CC1,inactive,inactive,inactive,
Oc1cc2c(cc1O)CN(C(=S)NCCc1ccc(Cl)cc1)CCC2,inactive,inactive,inactive,
Nc1ncnc2c1ncn2[C@@H]1O[C@H](COP(=O)(O)CP(=O)(O)OP(=O)(O)O)[C@@H](O)[C@H]1O,inactive,inactive,inactive,
C[C@@H](CN1CCC(Cc2ccccc2)CC1)[C@@H](O)c1ccc(O)cc1,inactive,inactive,inactive,
Fc1ccc(C(OCCCc2cnc[nH]2)c2ccc(F)cc2)cc1,inactive,inactive,inactive,
NC(CCCP(=O)(O)O)C(=O)O (stereo not given),inactive,inactive,inactive,
Cn1cc(C2=C(c3ccc(Cl)cc3Cl)C(=O)NC2=O)c2ccccc21,inactive,,inactive,
O=C(O)c1ccccc1Nc1cccc(C(F)(F)F)c1,,,,inactive
COc1ccc(NC(=O)/C=C/c2ccc(Cl)cc2)cc1,inactive,inactive,inactive,
NCC1OC(O[C@H]2[C@H](O)[C@@H](OC3C(O)C(N)CC(N)C3OC3OC(CO)C(O)C(O)C3N)O[C@@H]2CO)C(N)C(O)C1O (stereo not given in full),inactive,inactive,inactive,
O=C(CCCCCN1CCN(c2ccccc2-c2ccccc2)CC1)NC1CCCc2ccccc21 (stereo not given),inactive,inactive,inactive,
O=C(O)c1cc(=O)c2c(Cl)cc(Cl)cc2[nH]1,inactive,inactive,inactive,
CC(C)CC(NP(=O)(O)O[C@@H]1O[C@@H](C)[C@H](O)[C@@H](O)[C@H]1O)C(=O)NC(Cc1c[nH]c2ccccc12)C(=O)O (stereo not given in full),inactive,inactive,inactive,
CN(C)[C@@H]1C(=O)C(C(=O)NCN2CCCC2)=C(O)[C@@]2(O)C(=O)C3=C(O)c4c(O)cccc4[C@@](C)(O)C3C[C@@H]12 (stereo not given in full),,,,inactive
CC(C)NC[C@H](O)COc1cccc2[nH]ccc12,inactive,inactive,inactive,
O=C1/C(=C/c2ccsc2)CC/C1=C\c1cccs1,inactive,inactive,inactive,
COc1cccc(C(=O)NCCN2CCN(c3ccc(Cl)cc3)CC2)c1,inactive,inactive,inactive,
NC(=O)C1=CN(C2OC(COP(=O)(O)OP(=O)(O)OC[C@H]3O[C@@H](n4cnc5c(N)ncnc54)[C@H](OP(=O)(O)O)[C@@H]3O)C(O)C2O)C=CC1 (stereo not given in full),inactive,inactive,inactive,
O=Cc1ccc(O)c(O)c1O,,,,inactive
